# CFTR F508del cor: correctors of CFTR F508del function in bronchial epithelial cells; AID 720511; activity (quench increase), % at 7.58 µM; hit rate 0.36% among 350,000; CFBE cells, YFP halide quenching; stimulated with forskolin plus potentiator P3; % fluorescence drop versus neutral controls;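 active = mean added fluorescence quench of at least 8% versus neutral control, with both replicates also reaching 8%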;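 also: cells transiently co-express mutant CFTR-F508del with the halide-sensitive YFP; corrector assay measuring rescue of mutant channel to the surface after 24 h compound exposure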
# PAX8 reporter: PAX8 transcriptional activity inhibition; hit rate 1.2% among 360,000; RMG-I TPO-luciferase reporter, SteadyGlo, 24 h; inhibition, % at 12.6 µM;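 active = mean replicate inhibition at least 60% with every replicate also reaching 60%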;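 also: luciferase light reporting Pax8 driven TPO promoter activity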
# Env fusion inh: blocks HIV Env-driven cell-cell fusion | HeLa-JRFL Env/CEM21 cell fusion, luciferase | inhibition, % at 12.3 µM | hit rate 1.1% among 360,000 | AID 651610;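 active = mean replicate inhibition score of at least 50 and every replicate individually at or above 50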
# PGC1a acetyl inh: modulators of PGC1a acetylation; hit rate 0.17% among 350,000; inhibition, % at 15.6 µM; U2OS PGC1a acetylation, AlphaScreen anti-acetyl-lysine; with virally co-expressed GCN5 acetyltransferase;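 active = every replicate shows inhibition of at least 40%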
# INS-1E GSIS act: primary screen for activators of insulin secretion dependent on glucose, INS-1E cells, GLuc reporter luminescence. INS-1E GLuc reporter insulin secretion, 2-3 h. activation, % at 16.6 µM. hit rate 0.61% among 370,000;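 active = lowest replicate activation of at least 40%, so every replicate reaches that level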
# EWS-Fli block: EWS/Fli transcriptional activity inhibition. inhibition, % at 12.6 µM. hit rate 0.67% among 350,000. A673 NR0B1-luciferase reporter, viability-normalised;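 active = mean inhibition of at least 50% after viability correction, with every replicate also passing that limit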;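 also: firefly luciferase signal divided by Alamar Blue viability fluorescence both relative to DMSO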
# Hits are given with their value; . = inactive; / = no result shown; ! = not active in a repeat; [ ] = remark or other dose. This is a sample that favours compounds with a hit; in the whole collection about 2.7% have one here.
SMILES,CFTR F508del cor,PAX8 reporter,Env fusion inh,PGC1a acetyl inh,INS-1E GSIS act,EWS-Fli block
COCC(=O)Nc1ccc2c(c1)[C@H]1C[C@@H](CC(=O)N3CCc4ccccc4C3)O[C@@H](CO)[C@H]1O2,.,/,/,.,.,.
CCOC(=O)c1sc(Nc2nc(C)cc(C)n2)nc1C,13,.,.,/,.,54
Cc1cccc(NC(=O)c2ccc(S(=O)(=O)N3CC(C)OC(C)C3)cc2)n1 (configuration not stated),.,.,56,/,.,.
COc1ccc(CN2CCC(C)=CC2C)cc1 (configuration not stated),.,.,.,.,/,.
CCCC#Cc1ccc([C@@H]2[C@H](CO)N3C(=O)CN(C(=O)c4ccncc4)C[C@@H]23)cc1,.,/,/,.,.,.
Cc1ccc2c(c1)sc(=NC(=O)c1cccs1)n2C,.,.,.,/,.,78
COc1ccc([Si](C)(C)[C@@H]2[C@@H](CC(=O)N(CCO)Cc3ccccc3)O[C@]3(C(=O)N(C)c4ccccc43)[C@H]2C)cc1,.,.,.,.,/,.
COc1ccccc1CNC(=O)C[C@@H]1C[C@@H]2c3cc(NC(=O)C4CCC4)ccc3O[C@@H]2[C@H](CO)O1,.,.,.,.,.,.
N#C[C@H]1[C@@H](c2ccc(-c3ccccc3)cc2)[C@@H](CO)N1S(=O)(=O)Cc1ccccc1,.,.,62[16.7 µM],.,.,.
CCSc1ncnc2sc3c(c12)CCC3,/,/,.,.,43,/
C[C@H]1CCCCO[C@@H](CN(C)C)[C@@H](C)CN([C@@H](C)CO)C(=O)c2cc(NS(=O)(=O)c3ccc(Cl)cc3)ccc2O1,.,.,.,.,.,.
Cc1ccc2c(CSc3nnc4ccccn34)cc(=O)oc2c1C,.,66,/,.,.,.
O=C(C[C@H]1C[C@@H]2c3cc(NS(=O)(=O)c4ccc(F)cc4)ccc3O[C@@H]2[C@@H](CO)O1)NCc1ccc(-c2ccccc2)cc1,.,84.2,71.1[16.7 µM],.,.,.
C[C@@H]1CN([C@@H](C)CO)S(=O)(=O)c2ccc(-c3cccc(F)c3)cc2O[C@@H]1CN(C)S(=O)(=O)c1ccc(F)cc1,.,/,59[16.7 µM],.,.,.
COc1ccc2c3c([nH]c2c1)[C@H](CO)N(Cc1ccncc1)CC31CCN(C(=O)CN(C)C)CC1,.,.,/,.,.,.
O=[N+]([O-])c1c(Nc2ccc(O)cc2)cc(Cl)c2nonc12,.,113,.,/,.,61
C[C@H]1CN([C@@H](C)CO)C(=O)c2c(c3ccccc3n2C)-c2ccccc2CO[C@@H]1CN(C)C(=O)CCC(F)(F)F,.,65,.,.,.,.
COc1ccc(/C=N/NC(=O)Nc2cccc3nsnc23)cc1OC,.,86.3,/,/,/,.
C[C@H](CO)N1C[C@H](C)[C@@H](CN(C)Cc2ccc(Oc3ccccc3)cc2)Oc2ncc(-c3cncnc3)cc2C1=O,.,.,.,.,.,.
CSc1ccc(C(=O)C2CCCN(C(=O)c3ccsc3)C2)cc1 (configuration not stated),.,.,.,.,.,.
COCC(=O)N1C[C@@H](C)[C@H](OC)CN(C)C(=O)c2ccc(NC(=O)NC(C)C)cc2OC[C@H]1C,.,/,/,.,.,.
CCCNC(=O)N1CC2(C1)CN(C(=O)COC)[C@H](CO)c1[nH]c3cc(OC)ccc3c12,.,61,/,.,.,.
COc1cccc(C(=O)N2C[C@H]3[C@@H](c4ccccc42)[C@H](CO)N3C(=O)c2ccccc2)c1,.,.,/,.,.,.
CN(C)c1ccc2c(c1)[C@@H]1C[C@H](CC(=O)NCc3ccccc3F)O[C@H](CO)[C@@H]1O2,/,/,/,/,.,/
